# Results taken from ChEMBL document CHEMBL4649985, “Generation of a Selective Small Molecule Inhibitor of the CBP/p300 Bromodomain for Leukemia Therapy” (Cancer Res, 2015).
# “And” between values parts separate entries of the source, which are not always exact repeats. Equal entries are not always repeated.
# What was measured:
# [1] = molecular target: Bromodomain-containing protein 4 (Homo sapiens) (UniProt O60885); conditions: Compound concentration 10.0 uM, Protein concentration 2.0 uM
# [2] = molecular target: T1, Transcription intermediary factor 1-alpha (Homo sapiens) (UniProt O15164); conditions: Compound concentration 10.0 uM, Protein concentration 2.0 uM
# T1 sequence (whole entry): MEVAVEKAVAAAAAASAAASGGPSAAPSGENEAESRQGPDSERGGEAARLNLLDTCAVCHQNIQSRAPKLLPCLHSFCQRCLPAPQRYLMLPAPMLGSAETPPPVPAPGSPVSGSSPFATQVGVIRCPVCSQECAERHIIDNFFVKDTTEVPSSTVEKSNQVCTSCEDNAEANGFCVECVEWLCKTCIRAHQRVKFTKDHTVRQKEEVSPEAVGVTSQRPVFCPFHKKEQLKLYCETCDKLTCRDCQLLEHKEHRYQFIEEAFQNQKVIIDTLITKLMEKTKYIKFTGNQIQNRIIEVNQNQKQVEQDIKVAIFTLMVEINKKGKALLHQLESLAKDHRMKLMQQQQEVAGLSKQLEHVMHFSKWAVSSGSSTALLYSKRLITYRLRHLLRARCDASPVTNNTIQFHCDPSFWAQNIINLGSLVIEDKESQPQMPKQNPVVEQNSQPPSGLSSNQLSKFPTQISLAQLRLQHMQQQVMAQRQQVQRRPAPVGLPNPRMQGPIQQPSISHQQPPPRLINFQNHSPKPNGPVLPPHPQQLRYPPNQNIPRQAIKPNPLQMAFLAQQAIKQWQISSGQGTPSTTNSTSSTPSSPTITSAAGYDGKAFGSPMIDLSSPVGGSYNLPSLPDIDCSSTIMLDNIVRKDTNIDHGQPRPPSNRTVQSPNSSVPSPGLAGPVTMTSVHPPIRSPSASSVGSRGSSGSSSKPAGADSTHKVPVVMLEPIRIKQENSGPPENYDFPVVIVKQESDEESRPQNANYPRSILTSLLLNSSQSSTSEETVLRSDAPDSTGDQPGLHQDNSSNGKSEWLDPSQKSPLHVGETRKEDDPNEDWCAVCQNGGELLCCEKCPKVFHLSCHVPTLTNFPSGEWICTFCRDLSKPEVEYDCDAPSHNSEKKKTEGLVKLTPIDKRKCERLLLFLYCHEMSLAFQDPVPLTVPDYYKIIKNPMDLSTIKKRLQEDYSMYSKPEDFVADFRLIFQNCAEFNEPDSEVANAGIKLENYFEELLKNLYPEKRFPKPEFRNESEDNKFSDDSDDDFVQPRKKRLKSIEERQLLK
structure (smiles),measurement,setting,value
CCC(=O)N1CCOc2c(cc(-c3ccc(OC)c(OC)c3)cc2OC[C@H]2CCCN(C)C2)C1,ΔTm,[1],2.08 °C and 2.81 °C
same,ΔTm,[2],1.25 °C
